# IL1B secr inh: qHTS for Inhibitors of Inflammasome Signaling: IL-1-beta AlphaLISA Primary Screen; 360,000 tested, 4.7% active; activity change, % at 57.5 µM; THP-1 LPS/ATP IL-1B secretion, AlphaLISA, 16 h; hits give low values; in the data active = activity change below about -50%; inconclusive = mostly about -30% to -49%
#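 Secreted IL-1B measured by AlphaLISA bead assay after 16 h compound exposure of THP-1 cells; compounds (final up to 57.5 uM) added 1 h before LPS (250 ng/mL) and ATP (1.25 mM) stimulation; lower signal means less secretion.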
# DT40 TDP1 no CPT: qHTS for Inhibitors of human tyrosyl-DNA phosphodiesterase 1 (TDP1): qHTS in cells in absence of CPT | DT40 Tdp1-/- hTDP1 cells, no CPT, ATP luminescence, 48 h | Potency, µM (top dose mostly 46.2 µM), for inactives: at the highest dose activity change, negative = growth inhibition, hits mostly inhibitors | 420,000 tested, 15% active | AID 686978, 2013; also: potency is read from the fitted curve at half-maximal effect; nearly all actives have a fitted effect of over 55% in size
#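 Seeded 400 DT40-hTDP1 cells/well (vehicle DMSO, no 20 nM CPT); pinned compounds; ≥48 hr at 37 °C; CellTiter-Glo luminescence as viability measure.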
# HT1080 IDH1KD tx: qHTS for induction of synthetic lethality in tumor cells producing 2HG: qHTS for the HT-1080-IDH1KD cell line; Potency, µM (highest dose often 46.1 µM), for inactives: top-dose activity, negative = toxicity, most hits filed as cytotoxic; 360,000 tested, 2% active; HT-1080 IDH1 knockdown viability, ATP luminescence, 48 h;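 also: potency is read from the fitted curve at half-maximal effect; 0% = DMSO wells and -100% = cell-free medium wells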
#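 Luminescent ATP read-out (CellTiter-Glo, 10 min at room temperature) after 48 h compound exposure at 37 °C gave viability of IDH1-knockdown HT-1080 cells. Activity was normalised to DMSO and cell-free wells, then fitted as concentration-response curves.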
# TDP1 cell CPT: qHTS for Inhibitors of human tyrosyl-DNA phosphodiesterase 1 (TDP1): qHTS in cells in presence of CPT; chicken DT40 Tdp1-/-;hTDP1 cells + 20 nM CPT, ATP luminescence, 48 h; Potency, µM (doses to about 46.2 µM), without a hit: at the highest dose activity change, negative = growth inhibition, usual class: inhibitors; 420,000 tested, 12% active; also: potency is read from the fitted curve at half-maximal effect; nearly all actives have a fitted effect of over 55% in size
#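 Chicken DT40 Tdp1-/- cells stably complemented with human TDP1 were seeded at 400 cells/well in medium containing 20 nM camptothecin, exposed to pin-transferred compounds, and grown at 37 °C for at least 48 hr. Viability was read as ATP luminescence.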
# HT1080NT lethal: qHTS for induction of synthetic lethality in tumor cells producing 2HG: qHTS for the HT-1080-NT fibrosarcoma cell line | HT-1080-NT fibrosarcoma viability, CellTiter-Glo ATP luminescence, 48 h | Potency, µM (doses to about 46.1 µM), for inactives: at the highest dose activity, negative = less viability, actives largely listed as cytotoxic | 360,000 tested, 1.6% active | AID 686970, 2013;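 also: NT is the 2HG producing partner of a matched IDH1 knockdown line; potency is read from the fitted curve at half-maximal effect; 0% = DMSO-treated cells and -100% = media-only wells without cells; nearly all actives have a fitted effect of over 55% in size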
#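 A 48-hour cytotoxicity screen used HT-1080-NT cells plated 2 hours before compound delivery. ATP-based CellTiter-Glo luminescence measured viability, normalized to DMSO and no-cell controls.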
# * marks the source's active call; other numbers are inactive results; ? = inconclusive; . = no result given; [ ] = another dose, or the depositor's remark. Hits are enriched below; roughly 19% of the tested compounds scored in any of these assays. Unless noted, calls follow the shape of the dose curve; as a rule, active = well fitted curve in the direction sought with a large enough effect; inconclusive = small, poorly fitted or top-dose-only effect, or another doubt; inactive = no such curve, though single readings can be large; an effect the other way counts as inactive or inconclusive. Unless noted, % is scaled to controls: 0 for no effect and ±100 for the full control effect.
SMILES,IL1B secr inh,DT40 TDP1 no CPT,HT1080 IDH1KD tx,TDP1 cell CPT,HT1080NT lethal
CCCCN(C)CCCNC(=O)CN1N=C(c2ccc(Cl)cc2)CCC1=O,-12,-29%,17%,-14%,0%
CC[C@]12c3[nH]c4ccc(OC)cc4c3CCN1C(=O)C(CC(=O)NC(C)(C)C)C[C@@H]2C(=O)N1CCN(C(=O)c2ccco2)CC1 (stereo not given in full),0,-13%,3%,-3%,2%
CCOC(=O)N1CCN(Cc2ccc3c(c2)CN(C(=O)c2noc4c2CCCC4)CCO3)CC1,.,21µM*,.,-13%[9.04 µM],.
CC(=O)Nc1ccc(S(=O)(=O)N2CCC(C(=O)N[C@@H](C)C(=O)NC3CCCC3)CC2)cc1,-12,7%,10%,-9%,1%
CCN(CC)C(=O)c1nc[nH]c1C(=O)N1CCN(C(=O)OC(C)(C)C)CC1,33,-4%,0%,-12%,2%
C/C=C/c1ccc(OCCNCc2ccccc2)c(OC)c1,-5,?,0%,?,-8%
COc1cc(=O)n2c(c1C(=O)NCc1cccc(F)c1)CCN(Cc1cccnc1)CC2,.,-20%,.,-5%,.
NC(COCc1ccccc1)c1csc(Nc2ccccn2)n1 (stereo not given),-4,?,-5%,26µM*,4%
CC1(C)NC(=O)N(c2ccc([N+](=O)[O-])c(C(F)(F)F)c2)C1=O,6,4.6µM*,0%,19µM*,9%
Cc1ccc(S(=O)(=O)N2CCN(C(=O)CN3C(=O)NC4(CCCC4)C3=O)CC2)c(C)c1,4,-24%,2%,1%,5%
COC(=O)c1c(NC(=O)COC(=O)c2ccc(O)cc2)sc2c1CCCCC2,-79*,29µM*,-6%,?,2%
Fc1ccc(N=c2ssnc2Cl)c(F)c1,-13,9.2µM*,?,7.3µM*,?
Cc1ccc(-n2c(-c3ccccc3)nnc2-c2cccs2)cc1,0,-6%,3%,?,0%
N#C/C(=C(/O)c1ccc([N+](=O)[O-])cc1)c1nc2ccccc2[nH]1,-6,?,-5%,-9%,-4%
CCN(CCCNC(=O)CN1N=C(c2ccc(OC)cc2)CCC1=O)c1cccc(C)c1,.,18µM*,.,?,.
CCOC(=O)c1c(CN(C)C)n(-c2ccccc2)c2cc(Br)c(OC)cc12,-8,?,?,?,?
Cc1ccc(S(=O)(=O)NC(CC(C)C)C(=O)NCC(c2ccco2)N2CCCCC2)cc1 (stereo not given),-13,?,?,23µM*,2%
CCS(=O)(=O)N1CCCC(C(=O)NCc2ccccc2Cl)C1 (stereo not given),-6,-22%,11%,4%,18%
CC(=O)/C=C\c1ccccc1OC(=O)c1cc2ccccc2oc1=O,-23,-4%,4%,0%,0%
CSc1cccc(NC(=O)C2CCN(S(=O)(=O)c3ccc4c(c3)NC(=O)CO4)CC2)c1,?,?,-15%,?,-24%
Cc1ccc(-n2nnnc2-c2cnc(-c3cccnc3)nc2C(F)(F)F)cc1,-4,5.8µM*,-12%,18µM*,-1%
CCOC(=O)c1cc(-c2ccc(F)cc2)n(CCC(=O)NCc2ccc(C)cc2)c1C,.,21µM*,.,?,.
NNc1nncc2ccccc12,.,-22%,.,-9%,.
Cc1ccc(NC(=O)N(CCCN2CCOCC2)Cc2cc3cc4c(cc3[nH]c2=O)OCO4)cc1,-28,?,-6%,21µM*,-8%
COc1cc(OC)cc(C(=O)Nc2ccccc2C(=O)NC2CC2)c1,11,16µM*,?,?,-28%
SMILES,IL1B secr inh,DT40 TDP1 no CPT,HT1080 IDH1KD tx,TDP1 cell CPT,HT1080NT lethal
C/C(=N\Nc1nnc(-c2ccccc2)c(-c2ccccc2)n1)c1cccc([N+](=O)[O-])c1,13,8.2µM*,24%,7.3µM*,20%
COc1ccc(Nc2c([N+](=O)[O-])ccc3c2=NC2(CCCCC2)N=3)cc1,-18,21µM*,-29%,?,-23%
O=C1C(Br)=Cc2cccc3cccc1c23,-75*,-6%,-1%,10%,2%
O=C(N/N=C/c1sc(N2CCOCC2)nc1-c1ccccc1)c1cccc(S(=O)(=O)N2CCOCC2)c1,193,4.6µM*,?,4.6µM*,3.7µM*
CCn1c(CNc2ccc(F)cc2)nnc1SCCN1CCCCC1,18,-16%,14%,5%,11%
Cc1ccc2cc(CN(CC3CCCO3)C(=O)C(C)C)c(=O)[nH]c2c1 (stereo not given),26,-14%,-4%,-2%,-2%
CCOC(=O)C1CCCN(CCC(=O)Nc2ccc(Br)c(C)c2)C1 (stereo not given),18,?,-10%,?,-17%
Cc1ccccc1N1CCN(C2CCCN(C(=O)c3noc4c3CCCC4)C2)CC1 (stereo not given),-6,8.2µM*,-13%,9.2µM*,-8%
COc1ccc(C(C)NC(=O)c2ccc([N+](=O)[O-])cc2)cc1OC (stereo not given),-7,0.52µM*,2%,0.92µM*,5%
CCCCC(CC)CNC(=O)CN1C(=O)CSc2ccc(S(=O)(=O)N3CCOCC3)cc21 (stereo not given),.,13µM*,.,16µM*,.
Cc1cccc(C2C=C(c3ccc(C)c(C)c3)Nc3nnnn32)c1 (stereo not given),.,2.6µM*,.,2.6µM*,.
CCCOC(=O)C[N+](C)(C)CCOC1CC2CCC1(C)C2(C)C (stereo not given),-28,4.6µM*,-5%,8.2µM*,-1%
CN(C)CCCn1c2c(c(SCC(=O)Nc3ccc4c(c3)OCCO4)nc1=O)CCC2,0,?,-9%,-24%,-6%
CCCC1=Nc2cc(C(=O)N3CCC(C)CC3)ccc2Sc2ccc(C)cc21,.,-21%,.,-4%,.
CCOc1ccc(-c2cccc(NC(=O)c3ccco3)c2)nn1,8,21µM*,7%,?,7%
Cc1cccc(CSc2nc3c(c(=O)[nH]2)CCC3)c1,18,?,7%,?,2%
Cc1nc(SCC(=O)NNC(=O)c2cccs2)[nH]c(=O)c1C,-22,-16%,16%,-17%,16%
Cc1ccc(S(=O)(=O)Nc2cc(C(=O)NCCN3CCCC3)ccc2N2CCCCC2)cc1,-19,16µM*,?,21µM*,?
c1cncc(CN2CCN(c3cc(-c4cnc5ccccc5c4)nc4ccnn34)CC2)c1,-7,-29%,10%,?,29%

# High-throughput results (PubChem BioAssay)
